# Source: PubChem BioAssay (NCATS)
# Values without a mark were called inactive. Inconclusive results are not listed. Active and inactive are the calls of the source. Unless noted, calls come from the whole dose curve; as a rule, active = well fitted curve in the direction sought with a large enough effect; inconclusive = small, poorly fitted or top-dose-only effect, or another doubt; inactive = no such curve, though single readings can be large; an effect the other way counts as inactive or inconclusive.
# Experiments:
# [1] = biological target: Lysosomal acid glucosylceramidase (Homo sapiens) (UniProt P04062); assay: Glucocerebrosidase-p2 (AID 348; in the data active = potency below about 10 µM; note: potency is the fitted concentration of half-maximal effect); conditions: purified GBA, blue fluorogenic substrate, 40 min
# Procedure, shortened: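 Compounds titrated from 0.6 nM upwards against 0.2 nM enzyme in pH 5.9 citric acid/KH2PO4, taurocholate, tween-20; blue fluorogenic substrate 80 uM, 40 min room temperature, stopped and read Ex 365/Em 440 for AC50.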
# [2] = AP1 Signaling Pathway (AID 357; active = well fitted curve in either direction with a large enough effect, not every such curve was filed as active; note: % is set by controls: 0 for no effect and ±100 for the full control effect); conditions: ME-180 AP-1-bla reporter, EGF-induced, beta-lactamase ratio, 5 h; at 7.69 µM (top of the series) unless noted
# Procedure, shortened: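 ME-180 cells with beta-lactamase reporter under AP-1 response element, stimulated with EC50 EGF; compounds tested in titration series, 5 h at 37 °C. CCF4 substrate added 2.5 h at room temperature; 460/530 nm emission ratio gave %activity and AC50.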
# [3] = biological target: Cytochrome P450 1A2 (Homo sapiens) (UniProt P05177); assay: p450-cyp1a2 (AID 410; calls by dose curve; note: potency is the fitted concentration of half-maximal effect); conditions: recombinant CYP1A2, luciferin-ME demethylation, luminescence; series mostly up to 57 µM
# Procedure, shortened: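 Luminescent readout of luciferin formed from Luciferin-ME by human CYP1A2; data normalized against complete inhibition by 57 uM furafylline. Enzyme 20nM, substrate 100uM at Km, 100mM KPO4 buffer, 60 min reaction at room temperature.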
# [4] = NFAT Signaling Pathway (AID 444; active = well fitted curve in either direction with a large enough effect, not every such curve was filed as active;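 note: carbachol stimulus at about its EC50 of 1 µM final; % is set by controls: 0 for no effect and ±100 for the full control effect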); conditions: Jurkat NFAT-bla M1, carbachol, beta-lactamase ratio, 5 h; at 7.69 µM (top of the series) unless noted
# Procedure, shortened: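 Jurkat cells with NFAT-driven β-lactamase reporter and co-expressed M1 receptor, stimulated with carbachol (final 1 uM, ~EC50), compound titration, 5 h at 37 °C. CCF4 loaded 1 h at RT; 460/530 nm ratio gave %activity and AC50.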
# [5] = Stat Signaling Pathway (AID 446; active = well fitted curve in either direction with a large enough effect, not every such curve was filed as active;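 note: ME-180 cervical cancer cells given 40 pM IL-6 alongside compound; SIE-controlled beta-lactamase reporter measured as 460/530 nm FRET emission ratio; % is set by controls: 0 for no effect and ±100 for the full control effect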); conditions: ME-180 SIE beta-lactamase reporter, IL-6 stimulated, 5 h; at 7.69 µM (top of the series) unless noted
# Procedure, shortened: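 Reporter line: ME-180 cervical carcinoma, SIE-beta-lactamase. Treatment: compound with 40 pM IL-6, 5 hrs, 37 C, in low-serum OPTI-MEM with 10 mM HEPES pH 7.3. Detection: 460/530 nm fluorescence.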
# [6] = biological target: Glucocorticoid receptor (Homo sapiens) (UniProt P04150); assay: GR-GFP Redistribution (AID 450;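 active = compounds whose dose series gives a full or clear partial fitted curve of increased nuclear translocation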; note: potency is the fitted concentration of half-maximal effect); conditions: U2OS GR-GFP nuclear translocation, laser cytometry, 2 h
# [7] = biological target: Glucocorticoid receptor (Homo sapiens) (UniProt P04150); assay: GR-EFC Redistribution (AID 451; calls by dose curve; note: potency is the fitted concentration of half-maximal effect); conditions: CHO-K1 GR-EFC translocation, beta-gal luminescence, 2 h
# Procedure, shortened: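 CHO-K1 cells expressing nuclear EA and GR-ED fragments of b-gal; compounds titrated up to 46 uM final, 2 h at 37 C. GR nuclear translocation read as complemented b-gal luminescence after 1 h RT detection.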
# [8] = biological target: Mitogen-activated protein kinase 10 (Mus musculus) (UniProt Q61831); assay: JNK3 AlphaScreen Assay (AID 530; active = well fitted curve in either direction with a large enough effect, not every such curve was filed as active;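 note: kinase came from lysate of stimulated human HepG2 cells; signal reports phosphorylation of biotinylated GST-cJun 1-79 at Ser73 with 10 µM ATP; % is set by controls: 0 for no effect and ±100 for the full control effect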); conditions: JNK3 lysate, c-Jun phosphorylation; series mostly up to 57.1 µM
# Procedure, shortened: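 Pre-activated (IL-1β/TNFα) JNK3 in HepG2 lysates phosphorylates biotin-GST-cJun(1-79), 10 uM ATP; anti-phospho-cJun(Ser73) AlphaScreen read at room temperature, pH 7.6 Tris buffer. Compounds pre-incubated 15 min as titrations.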
# [9] = biological target: 3',5'-cyclic-AMP phosphodiesterase 4B (Homo sapiens) (UniProt Q07343); assay: qHTS Assay for Inhibitors of PDE-IV (AID 607; active = well fitted activation curve with a large enough effect in the main read-out, with a control signal flat, not every such curve was filed as active; note: % of control where 0% means no effect); conditions: HEK293 ACTOne CNG channel cells, membrane potential fluorescence; series mostly up to 22.9 µM
# Procedure, shortened: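 Cell-based read-out of cAMP via a modified cyclic nucleotide-gated channel and membrane potential dye (535/590 nm) in HEK293 cells expressing PDE4 endogenously. Compounds tested up to 22.9 uM final; 100 uM RO 20-1724 reference.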
# [10] = biological target: Cytochrome P450 3A4 (Homo sapiens) (UniProt P08684); assay: qHTS Assay for Inhibitors and Substrates of Cytochrome P450 3A4 (AID 884); conditions: recombinant CYP3A4, Luciferin-PPXE luminescence; series mostly up to 57.1 µM; note: potency is the fitted concentration of half-maximal effect; nearly all actives have a fitted effect of over 50% in size
# Procedure, shortened: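 20 nM human CYP3A4 with 25 uM Luciferin-PPXE (at KM) in 200 mM KPO4, preincubated 10 min with compound; NADPH regeneration started a 60 min RT reaction. Luciferin detected by luminescence, normalized to 57 uM ketoconazole as full inhibition.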
# [11] = biological target: Cytochrome P450 3A4 (Homo sapiens) (UniProt P08684); assay: qHTS Assay for Activators of Cytochrome P450 3A4 (AID 885); conditions: recombinant CYP3A4, Luciferin-PPXE luminescence, 60 min; series mostly up to 57.1 µM; note: nearly all actives have a fitted effect of over 65% in size
# Procedure, shortened: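 Signal was normalized against complete inhibition by 57 uM ketoconazole. The reaction used 20nM CYP3A4 with 25uM Luciferin-PPXE, 10-min compound preincubation and a 60-min NADPH-supported step at RT.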
# [12] = biological target: Cytochrome P450 2C19 (Homo sapiens) (UniProt P33261); assay: qHTS Assay for Inhibitors and Substrates of Cytochrome P450 2C19 (AID 899); conditions: recombinant CYP2C19, luciferin-H EGE luminescence; series mostly up to 57.1 µM; note: potency is the fitted concentration of half-maximal effect; nearly all actives have a fitted effect of over 60% in size
# Procedure, shortened: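 Luminescent read-out of luciferin formed from Luciferin-H EGE (10uM, equal to KM). Enzyme 5nM in 50mM KPO4; compound added, 10 min at 37C, then NADPH regenerating system for 60 min at 37C. Full inhibition defined by 57uM ketoconazole.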
# [13] = biological target: Dual specificity protein kinase CLK4 (Homo sapiens) (UniProt Q9HAZ1); assay: qHTS Assay for Inhibitors of CDC-like Kinase 4 (Kinase-Glo Assay) (AID 1770); conditions: recombinant Clk4, Kinase-Glo ATP depletion luminescence; series mostly up to 66.7 µM; note: nearly all actives have a fitted effect of over 65% in size; note: potency is the fitted concentration of half-maximal effect
# Procedure, shortened: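 Recombinant human Clk4 (25 nM) phosphorylated RS repeat peptide (100 uM) with 1 uM ATP in Tris pH 7.5/MgCl2/EGTA/DTT/Triton buffer for 4.5 h at room temperature. Residual ATP was quantified by Kinase-Glo luciferase luminescence.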
# [14] = biological target: Ubiquitin carboxyl-terminal hydrolase 1 (Homo sapiens) (UniProt O94782); assay: Inhibitors of USP1/UAF1: Pilot qHTS (AID 504865); conditions: purified USP1/UAF1, Ub-rhodamine cleavage fluorescence; series mostly up to 54.9 µM;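 note: rhodamine fluorescence freed from ubiquitin-rhodamine substrate followed over time; top concentration of the series differs between compounds; % is set by controls: 0 for no effect and ±100 for the full control effect; nearly all actives have a fitted effect of over 35% in size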
# Procedure, shortened: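 USP1/UAF1 complex (1nM) preincubated with compound 15 min at room temperature, then Ub-Rho substrate (150nM final) added. Fluorescence read kinetically at 480/540 nm, 6 reads every 60 seconds. Buffer: 50mM HEPES pH 7.8, 0.5mM EDTA, 0.1 mg/ml BSA, 1mM TCEP, 0.01% Tween-20.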
# [15] = Primary qHTS for small molecule stabilizers of the endoplasmic reticulum resident proteome: Secreted ER Calcium Modulated Protein (SERCaMP) assay (AID 1508630); conditions: SH-SY5Y GLuc-SERCaMP (Gaussia luciferase released on ER calcium loss) secretion, thapsigargin, luminescence; series mostly up to 38.4 µM; note: % is set by controls: 0 for no effect and ±100 for the full control effect
# Procedure, shortened: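 GLuc-SERCaMP-expressing SH-SY5Y cells, pretreated 16 h with compound, are challenged with thapsigargin to empty ER calcium stores; after 4 h, coelenterazine is added directly to the medium and luminescence is imaged.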
# [16] = biological target: Dual specificity protein kinase CLK4 (Homo sapiens) (UniProt Q9HAZ1); assay: qHTS Assay for Inhibitors of CDC-like Kinase 4 (ADP-FP Assay) (AID 1795); conditions: Transcreener ADP fluorescence polarization; series mostly up to 50 µM; note: nearly all actives have a fitted effect of over 60% in size; note: potency is the fitted concentration of half-maximal effect
# Procedure, shortened: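 Recombinant human Clk4 (6.25 nM) phosphorylated RS repeat peptide (100 uM) with 1 uM ATP in Tris pH 7.5/MgCl2/EGTA/DTT/Triton buffer for one hour. ADP was quantified by Transcreener competitive fluorescence polarization against an ADP calibration curve.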
# [17] = biological target: Dual specificity protein kinase CLK4 (Homo sapiens) (UniProt Q9HAZ1); assay: qHTS Assay for Inhibitors of CDC-like Kinase 4 (ADP-Glo Assay) (AID 1771); conditions: recombinant CLK4, ADP-Glo luminescence; series mostly up to 80 µM; note: potency is the fitted concentration of half-maximal effect; nearly all actives have a fitted effect of over 70% in size
# Procedure, shortened: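 Luminescence from ADP-Glo reports ADP produced by 25 nM Clk4 acting on 100 uM RS repeat peptide with 1 uM ATP over 1 hr at room temperature; residual ATP is depleted before ADP is converted to ATP for detection.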
# [18] = qHTS Assay for Identification of Small Molecule Agonists for Hypoxia Response Element Signaling Pathway (AID 914; active = well fitted activation curve with a large enough effect in the signal ratio, with a control signal flat, not every such curve was filed as active; the % refers to the signal ratio; note: % of control where 0% means no effect); conditions: ME-180 (cervical carcinoma) HRE-bla reporter, beta-lactamase ratio, CoCl2, 17 h; activation: active compounds read high
# Procedure, shortened: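 Compounds in a titration series were added to ME-180 reporter cells alongside an EC50 level of CoCl2. After 17 hours, beta-lactamase activity was read as the 460nm/530nm emission ratio of CCF4, giving AC50 values.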
# Chain of Cytochrome P450 2C19 (Homo sapiens) (P33261 whole entry, looked up): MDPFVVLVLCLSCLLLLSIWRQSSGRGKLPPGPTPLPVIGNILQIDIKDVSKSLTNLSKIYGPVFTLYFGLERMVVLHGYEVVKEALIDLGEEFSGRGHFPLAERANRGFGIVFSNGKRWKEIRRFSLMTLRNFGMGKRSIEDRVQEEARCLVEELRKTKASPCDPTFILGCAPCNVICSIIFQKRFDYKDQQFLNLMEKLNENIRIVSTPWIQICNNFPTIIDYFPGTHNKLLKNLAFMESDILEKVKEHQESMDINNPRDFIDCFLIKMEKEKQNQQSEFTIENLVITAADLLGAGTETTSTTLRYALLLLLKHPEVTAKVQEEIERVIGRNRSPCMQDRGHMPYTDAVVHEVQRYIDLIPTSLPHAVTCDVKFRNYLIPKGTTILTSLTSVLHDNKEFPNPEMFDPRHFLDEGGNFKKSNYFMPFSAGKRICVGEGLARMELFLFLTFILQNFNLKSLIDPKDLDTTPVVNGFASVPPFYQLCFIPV
# Chain of Cytochrome P450 1A2 (Homo sapiens) (P05177 whole entry, looked up): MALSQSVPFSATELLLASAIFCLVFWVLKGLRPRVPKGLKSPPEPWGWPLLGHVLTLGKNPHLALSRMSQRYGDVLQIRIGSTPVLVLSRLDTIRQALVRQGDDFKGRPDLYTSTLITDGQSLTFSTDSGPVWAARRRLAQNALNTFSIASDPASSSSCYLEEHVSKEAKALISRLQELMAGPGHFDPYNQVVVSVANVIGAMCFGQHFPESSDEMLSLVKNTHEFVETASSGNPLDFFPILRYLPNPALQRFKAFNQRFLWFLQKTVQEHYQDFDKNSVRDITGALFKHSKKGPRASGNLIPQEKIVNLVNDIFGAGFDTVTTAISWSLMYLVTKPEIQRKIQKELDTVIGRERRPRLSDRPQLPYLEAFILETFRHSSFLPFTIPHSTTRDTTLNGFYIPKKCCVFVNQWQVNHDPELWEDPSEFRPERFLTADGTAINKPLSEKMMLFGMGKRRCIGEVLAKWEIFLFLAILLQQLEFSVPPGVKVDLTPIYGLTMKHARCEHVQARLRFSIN
# Chain of Glucocorticoid receptor (Homo sapiens) (P04150 whole entry, looked up, the tested form may be a part): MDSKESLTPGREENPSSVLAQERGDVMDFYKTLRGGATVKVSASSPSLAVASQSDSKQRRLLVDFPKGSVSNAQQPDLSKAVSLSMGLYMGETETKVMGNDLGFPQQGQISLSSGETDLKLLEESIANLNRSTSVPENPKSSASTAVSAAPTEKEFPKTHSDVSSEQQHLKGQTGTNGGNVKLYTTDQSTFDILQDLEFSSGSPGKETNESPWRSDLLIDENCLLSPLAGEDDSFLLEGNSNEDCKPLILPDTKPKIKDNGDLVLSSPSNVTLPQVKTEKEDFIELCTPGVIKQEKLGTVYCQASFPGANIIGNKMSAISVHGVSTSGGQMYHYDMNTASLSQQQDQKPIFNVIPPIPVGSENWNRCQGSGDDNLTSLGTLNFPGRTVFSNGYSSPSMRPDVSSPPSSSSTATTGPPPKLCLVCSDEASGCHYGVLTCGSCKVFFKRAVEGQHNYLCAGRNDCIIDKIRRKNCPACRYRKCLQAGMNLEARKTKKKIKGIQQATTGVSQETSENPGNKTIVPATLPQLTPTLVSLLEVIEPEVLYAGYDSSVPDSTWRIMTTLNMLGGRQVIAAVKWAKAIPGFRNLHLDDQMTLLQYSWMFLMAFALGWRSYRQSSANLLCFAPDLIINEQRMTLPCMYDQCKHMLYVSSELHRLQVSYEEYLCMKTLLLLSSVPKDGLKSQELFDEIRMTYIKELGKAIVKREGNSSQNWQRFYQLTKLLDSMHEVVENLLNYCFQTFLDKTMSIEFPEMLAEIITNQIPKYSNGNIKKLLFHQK
# Chain of Lysosomal acid glucosylceramidase (Homo sapiens) (P04062 whole entry, looked up): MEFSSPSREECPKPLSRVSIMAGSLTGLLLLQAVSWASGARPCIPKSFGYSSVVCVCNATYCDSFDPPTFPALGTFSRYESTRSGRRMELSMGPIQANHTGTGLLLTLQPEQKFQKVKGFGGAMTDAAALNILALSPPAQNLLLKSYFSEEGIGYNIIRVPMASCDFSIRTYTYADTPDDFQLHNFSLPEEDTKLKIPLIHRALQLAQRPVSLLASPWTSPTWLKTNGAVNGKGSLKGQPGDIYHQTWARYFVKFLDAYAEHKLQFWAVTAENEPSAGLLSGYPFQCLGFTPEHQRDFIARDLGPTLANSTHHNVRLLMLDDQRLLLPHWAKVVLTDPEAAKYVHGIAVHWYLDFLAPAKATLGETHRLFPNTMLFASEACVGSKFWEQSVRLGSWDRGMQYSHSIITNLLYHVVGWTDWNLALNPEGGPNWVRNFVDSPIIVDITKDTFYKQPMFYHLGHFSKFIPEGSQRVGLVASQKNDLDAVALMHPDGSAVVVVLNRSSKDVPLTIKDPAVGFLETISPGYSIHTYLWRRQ
# Chain of Cytochrome P450 3A4 (Homo sapiens) (P08684 whole entry, looked up): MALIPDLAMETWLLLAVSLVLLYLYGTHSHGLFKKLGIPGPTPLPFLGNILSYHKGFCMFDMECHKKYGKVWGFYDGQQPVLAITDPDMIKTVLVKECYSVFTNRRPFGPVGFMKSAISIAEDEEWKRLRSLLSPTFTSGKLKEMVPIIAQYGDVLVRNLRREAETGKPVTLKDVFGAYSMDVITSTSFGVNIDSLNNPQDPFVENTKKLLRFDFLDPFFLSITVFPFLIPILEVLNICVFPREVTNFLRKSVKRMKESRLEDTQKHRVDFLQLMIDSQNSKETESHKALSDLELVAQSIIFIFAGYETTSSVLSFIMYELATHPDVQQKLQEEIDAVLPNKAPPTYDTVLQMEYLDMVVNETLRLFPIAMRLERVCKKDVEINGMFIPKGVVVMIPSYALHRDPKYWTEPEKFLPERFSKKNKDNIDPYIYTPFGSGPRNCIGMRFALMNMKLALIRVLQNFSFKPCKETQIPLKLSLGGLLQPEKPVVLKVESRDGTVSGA
# Chain of 3',5'-cyclic-AMP phosphodiesterase 4B (Homo sapiens) (Q07343 whole entry, looked up): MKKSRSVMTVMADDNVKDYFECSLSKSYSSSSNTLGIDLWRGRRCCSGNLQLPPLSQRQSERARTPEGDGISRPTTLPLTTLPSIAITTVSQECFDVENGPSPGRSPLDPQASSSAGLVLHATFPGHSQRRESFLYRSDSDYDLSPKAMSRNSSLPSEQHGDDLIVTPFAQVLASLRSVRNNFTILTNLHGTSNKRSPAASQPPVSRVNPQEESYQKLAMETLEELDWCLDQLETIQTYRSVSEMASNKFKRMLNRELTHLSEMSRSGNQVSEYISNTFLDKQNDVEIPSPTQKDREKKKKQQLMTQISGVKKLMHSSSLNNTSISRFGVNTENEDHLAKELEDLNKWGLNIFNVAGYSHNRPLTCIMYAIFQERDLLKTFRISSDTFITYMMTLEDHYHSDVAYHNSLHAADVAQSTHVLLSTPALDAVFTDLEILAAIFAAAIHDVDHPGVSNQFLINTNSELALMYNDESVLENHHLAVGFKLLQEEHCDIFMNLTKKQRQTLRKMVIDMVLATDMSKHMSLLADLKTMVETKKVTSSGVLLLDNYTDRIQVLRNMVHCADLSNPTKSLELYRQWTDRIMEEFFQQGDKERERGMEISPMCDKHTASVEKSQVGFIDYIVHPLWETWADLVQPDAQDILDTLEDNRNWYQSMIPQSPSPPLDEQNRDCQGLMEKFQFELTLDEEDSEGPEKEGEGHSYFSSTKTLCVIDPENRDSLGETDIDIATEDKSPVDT
# Chain of Ubiquitin carboxyl-terminal hydrolase 1 (Homo sapiens) (O94782 whole entry, looked up): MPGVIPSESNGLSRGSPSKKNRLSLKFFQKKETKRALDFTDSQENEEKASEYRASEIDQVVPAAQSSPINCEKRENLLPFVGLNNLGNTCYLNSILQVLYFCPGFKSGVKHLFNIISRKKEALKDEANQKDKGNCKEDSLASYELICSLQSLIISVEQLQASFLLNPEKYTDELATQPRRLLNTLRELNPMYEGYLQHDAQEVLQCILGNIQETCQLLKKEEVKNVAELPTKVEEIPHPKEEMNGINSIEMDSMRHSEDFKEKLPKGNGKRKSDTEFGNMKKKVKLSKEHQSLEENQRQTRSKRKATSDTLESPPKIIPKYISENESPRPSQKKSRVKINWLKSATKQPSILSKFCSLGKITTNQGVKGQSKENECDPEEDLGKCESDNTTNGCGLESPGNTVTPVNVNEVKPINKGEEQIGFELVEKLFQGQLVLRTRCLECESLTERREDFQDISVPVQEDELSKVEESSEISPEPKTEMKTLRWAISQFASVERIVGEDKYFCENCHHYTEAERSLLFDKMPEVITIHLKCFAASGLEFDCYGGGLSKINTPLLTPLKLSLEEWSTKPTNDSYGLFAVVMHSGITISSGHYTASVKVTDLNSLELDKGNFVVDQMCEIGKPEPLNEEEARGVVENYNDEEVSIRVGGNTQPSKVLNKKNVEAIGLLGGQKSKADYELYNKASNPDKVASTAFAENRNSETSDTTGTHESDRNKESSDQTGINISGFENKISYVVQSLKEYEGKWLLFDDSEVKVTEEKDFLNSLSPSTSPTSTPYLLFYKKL
# Chain of Dual specificity protein kinase CLK4 (Homo sapiens) (Q9HAZ1 whole entry, looked up): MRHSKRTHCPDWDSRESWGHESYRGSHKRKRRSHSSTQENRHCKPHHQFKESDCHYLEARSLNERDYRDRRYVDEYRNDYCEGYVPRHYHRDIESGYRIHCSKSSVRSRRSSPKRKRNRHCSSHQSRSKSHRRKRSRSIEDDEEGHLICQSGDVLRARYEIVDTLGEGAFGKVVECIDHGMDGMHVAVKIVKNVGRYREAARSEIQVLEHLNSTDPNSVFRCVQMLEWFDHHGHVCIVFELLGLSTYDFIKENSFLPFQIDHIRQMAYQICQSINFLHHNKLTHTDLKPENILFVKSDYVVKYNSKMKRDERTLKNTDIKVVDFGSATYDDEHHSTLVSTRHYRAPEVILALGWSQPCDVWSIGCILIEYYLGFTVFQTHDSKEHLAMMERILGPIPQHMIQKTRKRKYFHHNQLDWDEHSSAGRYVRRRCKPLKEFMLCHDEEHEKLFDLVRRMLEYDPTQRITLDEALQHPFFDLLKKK
SMILES,Potency [1],"activity change, negative = inhibition [2]",Potency [3],"activity change, negative = inhibition [4]","activity, negative = inhibition [5]",Potency [6],Potency [7],Potency [8],Potency [9],Potency [10],Potency [11],Potency [12],Potency [13],Potency [14],outcome [15],Potency [16],Potency [17],activation [18]
COc1ccc2[nH]cc(CCNc3ccnc(-c4ccoc4)n3)c2c1,> 11.4 µM,-23%,0.501 µM (active),-2.92%,-23.2%,> 46 µM,> 46 µM,inactive,inactive,3.16 µM (active),inactive,0.501 µM (active),14.1 µM (active),inactive,inactive,,,
Cc1noc(C)c1-c1nc(NCCN2CCOCC2)c2ccccc2n1,,,2.51 µM (active),,-0.501%,> 46 µM,> 46 µM,inactive,inactive,,inactive,7.94 µM (active),inactive,inactive,inactive,inactive,,
CN(C)C(=O)c1ccc(-c2cc(N(C)Cc3ccco3)ncn2)cc1,> 11.4 µM,-8.02%,25.1 µM (active),-13.4%,16.7%,> 46 µM,> 46 µM,inactive,inactive,,,,,inactive,inactive,inactive,28.2 µM (active),
c1cncc(-c2ccc3ncnc(NC4CCNCC4)c3c2)c1,> 11.4 µM,5.15%,12.6 µM (active),13.2%,3.6%,> 46 µM,> 46 µM,inactive,inactive,,inactive,,,inactive,inactive,12.6 µM (active),15.8 µM (active),
N#Cc1cccc(-c2nccc(-n3ccnc3)n2)c1,> 11.4 µM,10.7%,0.2 µM (active),10.9%,4.18%,> 46 µM,> 46 µM,inactive,inactive,,inactive,7.94 µM (active),,inactive,inactive,12.6 µM (active),10 µM (active),
Cc1cnc(CNc2nc(-c3ccoc3)nc3ccccc23)cn1,> 11.4 µM,-13.5%,2 µM (active),,9.84%,> 46 µM,> 46 µM,inactive,inactive,,inactive,,inactive,inactive,inactive,,,-5.75%
